The first experiment has as its target COBRA1. In words: pooled miR-30 sensor sort-seq; sequence = guide strand. As to conditions: shRNA.
TTGGATATGAGACTGGGGCTTT displayed a sensor-assay potency score (higher = more potent) of -0.217.

In the case of TTCTTGTTCCTCTGCTTGGTGA, the sensor-assay potency score (higher = more potent) is -1.3.

Take TTCTCTGTCTGGAACTGCTCGA: the sensor-assay potency score (higher = more potent) was -0.254.

For TACAGCTTCACGTTCTTCCCCA, the sensor-assay potency score (higher = more potent) was 0.123.

TTTTTTCTCCGGAACCTTGGGC returned a sensor-assay potency score (higher = more potent) of 0.129.

TGACACTCGCTCCAGCAGCTTG yielded a sensor-assay potency score (higher = more potent) of -1.51.

With TTCTGATCCACATTGAAAGTGT, the sensor-assay potency score (higher = more potent) was -0.064.

ATGAGCATCGGGAGGAACCTGG registered a sensor-assay potency score (higher = more potent) of -1.62.

In the case of TTGCTGTCCACGAACCGCTCTC, the sensor-assay potency score (higher = more potent) was -0.427.

As to ATGAGCTCTACCTCCATCTTGG, the sensor-assay potency score (higher = more potent) was -0.766.

AAACTTAGTGAAGCTTTCGGGA had a sensor-assay potency score (higher = more potent) of -0.764.

The target in the next experiment is COG2. Described as above. Conditions: shRNA.
The sequence TTCCACTTCTTATTGAAGCTGT displayed a sensor-assay potency score (higher = more potent) of 0.407.

With TTTCTCATGAAATGCATCGGGA, the sensor-assay potency score (higher = more potent) was -0.465.

In turn, TTGACAAACACAGAGTATCGTG displayed a sensor-assay potency score (higher = more potent) of -0.356.

On to TCATCTGACCAACACCTCCTAA, for which the sensor-assay potency score (higher = more potent) is -1.05.

Values taken from the OligoGym collection.
Further: reference of the scale not given here.
